Records with an inconclusive call do not appear. Activity calls are given as the source filed them. Calls follow the shape of the dose curve; as a rule, active = well fitted cell-killing curve with a large enough effect in the repeat runs; inconclusive = weak or mixed curves, or effect the other way; inactive = no such curve, though single readings can be large or run the other way.
% is scaled to controls: 0 for no effect and ±100 for the full control effect.

The test can be described thus: qHTS assay to identify small molecule antagonists of the retinoid-related orphan receptor gamma (ROR-gamma) signaling pathway - cell viability counter screen (AID 1159520). Also: nearly all actives have a fitted effect of over 50% in size. The conditions noted are these: Tet-on RORgamma CHO cells viability, ATP luminescence, 16 h; series mostly up to 92.4 µM; activity, negative = cytotoxicity: at the top concentration. An excerpt:
U.S. Tox21 Program National Center for Advancing Translational Sciences [NCATS] NIH Chemical Genomics Center [NCGC] U.S. Environmental Protection Agency [EPA] National Institutes of Environmental Health Sciences [NIEHS] National Toxicology Program [NTP] U.S. Food and Drug Administration [FDA] Tox21 Assay Overview: Nuclear steroid hormone receptors are involved in many biological processes including inflammatory responses, cell proliferation, and apoptosis. Environmental factors or compounds disrupting these nuclear receptor pathways and gene expression may promote susceptibility to immunotoxicants and autoimmune diseases. One important group of these expression factors are the retinoid-related orphan receptors. To assess compounds that may interfere with the retinoid-related orphan receptor gamma (ROR-gamma) transcription factor, a cell-based luciferase assay was used. The CHO cell-based assay utilizes a TET-inducible ROR expression factor and ROR response element-LUC reporter gene. Reporter gene activity was induced using Doxycycline Hyclate and measured after 16 hr incubation. Tet-on ROR gamma CHO cells were used to screen against the Tox21 10K compound library for cytotoxicity by measuring the viability of the cells based on the quantitation of the ATP.
Tox21 Assay Protocol Summary: Tet-on ROR gamma CHO cells were dispensed at 1,000 cells in 4 uL of culture medium per well into white wall/solid bottom 1536-well plates using a Multidrop Combi (Thermo Scientific, Waltham, MA) dispenser. Following incubation at 37 C and 5% CO2 for 4 hr, 23 nL of compounds dissolved in DMSO, positive controls or DMSO only were transferred by a Pintool station (Kalypsys, San Diego, CA) and after 2 hr incubation at 37 C, one ul of 1 uM (final concentration) of Doxycycline Hyclate was added to all the wells by using a Flying Reagent Dispenser (FRD) (Aurora Discovery, San Diego, CA). After 16 hr incubation at 37 C and 5% CO2, 5 uL of CellTiter-Glo reagent (Promega Corporation, Madison, WI) was added to each assay plate using FRD. After 30 min incubation at room temperature, luminescence was quantified on a ViewLux plate reader (Perkin Elmer, Waltham, MA).
With `Brc1ccc(Oc2ccccc2)cc1`, the “activity, negative = cytotoxicity” value is 7.16% (inactive). Turning to `c1ccoc1`, the “activity, negative = cytotoxicity” value is 8.24% (inactive).

Consider `O=C(Nc1ccccc1)Nc1cnns1`, for which the “activity, negative = cytotoxicity” value was -12.2% (inactive).

As to `ClCc1ccccc1`, the “activity, negative = cytotoxicity” value is 10.7% (inactive).

`Clc1ccc(C2(Cn3cncn3)CC(Br)CO2)c(Cl)c1` (stereo not given): the “activity, negative = cytotoxicity” value was -1.71% (inactive). Turning to `CN(C)c1ccc(N(C)C)cc1`, the “activity, negative = cytotoxicity” value was -10.9% (inactive). As for `O=[N+]([O-])c1ccccc1CCl`, the “activity, negative = cytotoxicity” value was 4.81% (inactive).

Turning to `Nc1nc(N)nc(N)n1`, the “activity, negative = cytotoxicity” value was 4.89% (inactive). For the molecule `CC(O)(CS(=O)(=O)c1ccc(F)cc1)C(=O)Nc1ccc(C#N)c(C(F)(F)F)c1` (stereo not given), the “activity, negative = cytotoxicity” value is -9.33% [at 42.5 µM] (inactive). For `CN1C(=O)NC(=O)C(C)(C2=CCCCC2)C1=O` (stereo not given), the “activity, negative = cytotoxicity” value is 2.74% [at 42.5 µM] (inactive). Regarding `CC(C)O.CC(C)O.OCCN(CCO)CCO.OCCN(CCO)CCO.[Ti]`, the “activity, negative = cytotoxicity” value is -1.11% (inactive). For `O=C(OC1CCCCC1)c1ccccc1C(=O)OC1CCCCC1`, the “activity, negative = cytotoxicity” value was -22.1% (inactive).

As for `CCCCCC[N+](=O)[O-]`, the “activity, negative = cytotoxicity” value was 3.58% (inactive). Regarding `NS(=O)(=O)C(F)(F)C(F)(F)C(F)(F)C(F)(F)C(F)(F)C(F)(F)C(F)(F)C(F)(F)F`, the “activity, negative = cytotoxicity” value was -23.7% (inactive). As to `CCCCCCCCCCOC(=O)c1ccccc1C(=O)OCCCCCCCCCC`, the “activity, negative = cytotoxicity” value is 8.34% (inactive). Turning to `CCCCNP(N)(N)=S`, the “activity, negative = cytotoxicity” value was 0.484% (inactive). On to `CCC(COC(=O)c1cc(OC)c(OC)c(OC)c1)(c1ccccc1)N(C)C` (stereo not given), for which the “activity, negative = cytotoxicity” value is -19.6% [at 42.5 µM] (inactive). As for `CNC(C)Cc1ccccc1OC` (stereo not given), the “activity, negative = cytotoxicity” value was 5.36% [at 42.5 µM] (inactive). As to `CC1Sc2c(C(=O)O)c(=O)c3cc(F)c(N4CCNCC4)cc3n21` (stereo not given), the “activity, negative = cytotoxicity” value is -0.369% [at 42.5 µM] (inactive). Regarding `COC(N)=O`, the “activity, negative = cytotoxicity” value was -17.5% (inactive).

With `C#CCOC(C(=O)OCCN(C)C)(c1ccccc1)c1ccccc1`, the “activity, negative = cytotoxicity” value is 2.75% [at 42.5 µM] (inactive). Same read-out and setting: then `C=CC(=O)OC`, with -2.9% (inactive); and `CCC(Br)(CC)C(=O)NC(N)=O`, with -3.87% (inactive).

With `O=C1CN=C(c2ccccc2)c2cc(Cl)ccc2N1CC1CC1`, the “activity, negative = cytotoxicity” value was -7.93% (inactive).

`CCOc1nc(F)cc2nc(S(=O)(=O)Nc3c(Cl)cccc3Cl)nn12`: the “activity, negative = cytotoxicity” value was -10.7% (inactive). As to `CCn1cc[n+](C)c1`, the Potency entry was “inactive”.

In the case of `O=C1C(=O)c2cccc3cccc1c23`, the “activity, negative = cytotoxicity” value is -15.8% (inactive). Turning to `COc1ccc(-c2ccccc2)cc1NNC(=O)OC(C)C`, the “activity, negative = cytotoxicity” value was 0.542% (inactive). For `CC(C)N(CCC(C(N)=O)(c1ccccc1)c1ccccn1)C(C)C` (stereo not given), the “activity, negative = cytotoxicity” value is 6.31% [at 42.5 µM] (inactive).

Take `CCc1ccc(C(=O)NN(C(=O)c2cc(C)cc(C)c2)C(C)(C)C)cc1`: the “activity, negative = cytotoxicity” value is -5.45% (inactive).

For `CC1C(=O)C[C@]2(C(C)C)C[C@H]12` (stereo not given in full), the “activity, negative = cytotoxicity” value is 1.99% (inactive).

For `COc1c(C(C)(C)C)cc([N+](=O)[O-])c(C)c1[N+](=O)[O-]`, the “activity, negative = cytotoxicity” value is 5.6% (inactive). Same read-out and setting: in the case of `CN1C(=O)C(O)N=C(c2ccccc2)c2cc(Cl)ccc21` (stereo not given) it was -13.5% (inactive).

As to `Cl/C=C\Cl`, the “activity, negative = cytotoxicity” value was 5.99% (inactive).

As to `NCCCNCCCN`, the “activity, negative = cytotoxicity” value is -0.312% (inactive). On to `COP(=O)(OC)O/C(=C/Cl)c1cc(Cl)c(Cl)cc1Cl`, for which the “activity, negative = cytotoxicity” value was -19.6% (inactive). As for `CCOC(=O)[C@]1(c2ccccc2)Oc2ccccc2[C@@H]1N`, the “activity, negative = cytotoxicity” value is -5.86% (inactive). For the molecule `O=NN1CCCCCC1`, the “activity, negative = cytotoxicity” value was 13.6% (inactive). Same read-out and setting: then `CCO[C@H]1O[C@@H]2OC3(C)CC[C@H]4[C@H](C)CC[C@@H]([C@H]1C)[C@@]24OO3`, with -11.1% [at 42.5 µM] (inactive); and `CC(Cl)Cl`, with 5.61% (inactive).

These data come from PubChem BioAssay (Tox21).
